Results reported in the antibiotic and cytotoxicity screens of Wong et al. (2023).
Screen size: about 39,000 compounds; about 3,300 (8.5%) were called active. For the sample, actives were picked, then their nearest neighbours and some compounds at random.

Tested on: HepG2
Experiment: cytotoxicity call (relative viability < 0.9)
Conditions: 10 µM

Row | Compound | cytotoxicity call
1 | Cc1ccc(S(=O)(=O)N(C)C[C@H]2OCCCC[C@H](C)Oc3ccc(NC(=O)NC4CCCCC4)cc3C(=O)N([C@@H](C)CO)C[C@@H]2C)cc1 | inactive
2 | COc1cccc(S(=O)(=O)N2C[C@H](O)COC[C@H]3O[C@@H](CC(=O)N4CCOCC4)CC[C@@H]32)c1 | inactive
3 | Cc1[nH]c(=O)[nH]c(=O)c1S(=O)(=O)N1CCC(C(=O)N[C@H](C)c2ccccc2)CC1 | inactive
4 | O=C(Nc1ccccc1C(=O)O)c1nnc[nH]1 | inactive
5 | Nc1ccc([C@@H](O)[C@@H](O)CO)cc1 | inactive
6 | Clc1ccc(CON=C(Cn2ccnc2)c2ccc(Cl)cc2Cl)c(Cl)c1.O=[N+]([O-])O | inactive
7 | C[C@@H]1CCCCO[C@@H](CN(C)S(=O)(=O)c2ccc(F)cc2)[C@H](C)CN([C@@H](C)CO)C(=O)c2cc(NC(=O)Nc3ccc(C(F)(F)F)cc3)ccc2O1 | inactive
8 | C[C@@H]1CN([C@@H](C)CO)S(=O)(=O)c2ccc(C#CCN(C)C)cc2O[C@H]1CN(C)Cc1ccccc1F | inactive
9 | C[C@H](CO)N1C[C@H](C)[C@H](CN(C)Cc2ccc3c(c2)OCO3)Oc2ccc(NC(=O)Nc3cccc4ccccc34)cc2C1=O | inactive
10 | Cc1ccc(Nc2nnc(-c3ccccc3)c3ccccc23)cc1 | active
11 | CN1C(=O)c2cc(NC(=O)c3cccs3)ccc2OC[C@@H]2O[C@H](CC(=O)NCC(F)(F)F)CC[C@@H]21 | inactive
12 | CCCNC(=O)Nc1ccc2c(c1)C(=O)N(C)C[C@@H](OC)[C@H](C)CN(C(=O)C1CCOCC1)[C@@H](C)CO2 | inactive
13 | O=C(C[C@H]1C=C[C@H](NC(=O)CN2CCOCC2)[C@@H](CO)O1)NCc1cccc(F)c1 | inactive
14 | C[C@@H]1CN([C@H](C)CO)C(=O)c2cc(NC(=O)Cc3ccccc3)ccc2O[C@@H]1CN(C)Cc1ccc(C(=O)Nc2ccccc2N)cc1 | inactive
15 | O=C(O)c1cc(=O)cc[nH]1 | inactive
16 | C[C@@H]1CN([C@@H](C)CO)C(=O)c2cccc(NC(=O)Nc3ccc(C(F)(F)F)cc3)c2O[C@H]1CN(C)Cc1ccc(C(F)(F)F)cc1 | active
17 | CC(C)(C)c1ccc(C(=O)Nc2cccc(C(F)(F)F)c2)cc1 | inactive
18 | C[C@@H]1CN([C@@H](C)CO)C(=O)c2cccc(NC(=O)Nc3cccc4ccccc34)c2O[C@H]1CN(C)S(=O)(=O)c1ccccc1F | inactive
19 | CN1CCN(C(=O)C[C@@H]2CC[C@@H]3[C@H](COc4ccc(NC(=O)C5CCOCC5)cc4C(=O)N3C)O2)CC1 | inactive
20 | COc1ccc(NC(=O)Nc2ccc3c(c2)C(=O)N([C@@H](C)CO)C[C@@H](C)[C@@H](CN(C)Cc2ccc(Oc4ccccc4)cc2)O3)cc1 | active
21 | Cc1ccc(S(=O)(=O)Nc2ccc3c(c2)C(=O)N([C@@H](C)CO)C[C@H](C)[C@@H](CN(C)Cc2ccc(-c4ccccc4)cc2)O3)cc1 | inactive

Row | Compound | cytotoxicity call
22 | C[C@@H](O)c1cccc(C(F)(F)F)c1 | inactive
23 | COCC(=O)N1C[C@@H](C)[C@@H](OC)CN(C)C(=O)c2ccc(NC(=O)c3ccc(F)cc3)cc2OC[C@H]1C | inactive
24 | CO[C@@H]1CN(C)C(=O)c2ccc(NC(=O)c3ccccc3)cc2OC[C@@H](C)N(C(=O)CN(C)C)C[C@@H]1C | inactive
25 | C[C@@H]1CN([C@H](C)CO)C(=O)c2cccc(NC(=O)C3CCOCC3)c2O[C@H]1CN(C)S(=O)(=O)c1cccs1 | inactive
26 | C[C@@H]1CCCCO[C@H](CN(C)C(=O)Nc2cccc3ccccc23)[C@@H](C)CN([C@@H](C)CO)C(=O)c2cc(NC(=O)c3ccncc3)ccc2O1 | active
27 | COc1cccc2c1C(=O)c1c(O)c3c(c(O)c1C2=O)C[C@](O)(C(=O)CO)C[C@H]3O[C@H]1C[C@@H](N)[C@@H](O)[C@@H](C)O1 | active
28 | COc1ccc(NC(=O)Nc2ccc3c(c2)C(=O)N([C@@H](C)CO)C[C@@H](C)[C@@H](CN(C)Cc2ccc(Cl)c(Cl)c2)OCCCC[C@@H](C)O3)cc1 | active
29 | Cc1ccc(S(=O)(=O)N(C)C[C@@H]2OCCCC[C@@H](C)Oc3ccc(NC(=O)NC4CCCCC4)cc3C(=O)N([C@@H](C)CO)C[C@@H]2C)cc1 | inactive
30 | C[C@@H]1CCCCO[C@@H](CN(C)Cc2ccc(Cl)c(Cl)c2)[C@H](C)CN([C@H](C)CO)C(=O)c2cc(NC(=O)Nc3ccc(C(F)(F)F)cc3)ccc2O1 | inactive
31 | COc1ccc(NC(=O)Nc2ccc3c(c2)C(=O)N([C@H](C)CO)C[C@@H](C)[C@H](CN(C)C(=O)NC2CCCCC2)OCCCC[C@H](C)O3)cc1 | inactive
32 | Cc1ccc(S(=O)(=O)N(C)C[C@@H]2OCCCC[C@@H](C)Oc3ccc(NS(=O)(=O)c4ccc(Cl)cc4)cc3C(=O)N([C@H](C)CO)C[C@@H]2C)cc1 | inactive
33 | COc1ccc(NC(=O)N(C)C[C@@H]2OCCCC[C@H](C)Oc3ccc(NC(=O)c4ccccc4)cc3C(=O)N([C@H](C)CO)C[C@H]2C)cc1 | inactive
34 | CC1=CC(=O)c2ccccc2C1=O | active
35 | C[C@H]1CN([C@@H](C)CO)C(=O)c2cccc(NC(=O)Nc3ccccc3)c2O[C@@H]1CN(C)Cc1ccc(Oc2ccccc2)cc1 | inactive
36 | C[C@@H]1CN([C@H](C)CO)C(=O)c2cc(NC(=O)CCC(F)(F)F)ccc2O[C@@H](C)CCCCO[C@H]1CN(C)C(=O)Nc1ccc(C(F)(F)F)cc1 | inactive
37 | C[C@@H]1CN([C@H](C)CO)C(=O)c2ccccc2-c2ccccc2CO[C@H]1CN(C)C(=O)Nc1ccccc1C(F)(F)F | inactive
38 | Cc1ccc(S(=O)(=O)Nc2ccc3c(c2)C(=O)N([C@H](C)CO)C[C@H](C)[C@@H](CN(C)Cc2ccc(Cl)c(Cl)c2)OCCCC[C@H](C)O3)cc1 | inactive
39 | Cc1ccc(S(=O)(=O)Nc2ccc3c(c2)C(=O)N([C@@H](C)CO)C[C@@H](C)[C@H](CN(C)C(=O)Nc2ccc(C(F)(F)F)cc2)OCCCC[C@@H](C)O3)cc1 | inactive
40 | CCNc1ncnc2c1nnn2C | inactive
41 | O=C(C[C@@H]1CC[C@H](NS(=O)(=O)c2ccc(F)cc2)[C@H](CO)O1)N1CCC(Cc2ccccc2)CC1 | inactive
42 | CC(=O)N1CCN(c2ccc(OCC3COC(Cn4ccnc4)(c4ccc(Cl)cc4Cl)O3)cc2)CC1 (configuration not stated) | inactive

Row | Compound | cytotoxicity call
43 | Cc1ccc(S(=O)(=O)N(C)C[C@@H]2Oc3ncc(Br)cc3C(=O)N([C@H](C)CO)C[C@@H]2C)cc1 | inactive
44 | C[C@H](O)C#Cc1cnc2c(c1)C(=O)N([C@@H](C)CO)C[C@@H](C)[C@H](CN(C)C(=O)Nc1ccc(C(F)(F)F)cc1)O2 | inactive
45 | C[C@@H]1CN([C@@H](C)CO)C(=O)c2cc(NC(=O)Nc3cccc4ccccc34)ccc2O[C@H]1CN(C)C(=O)NC1CCCCC1 | inactive
46 | CC(C)CC#Cc1ccc2c(c1)O[C@@H](CN(C)C(=O)C1CCOCC1)[C@@H](C)CN([C@@H](C)CO)S2(=O)=O | inactive
47 | C[C@@H]1CN([C@@H](C)CO)C(=O)c2cccc(NC(=O)Nc3ccc(C(F)(F)F)cc3)c2O[C@@H]1CN(C)CC1CCCCC1 | inactive
48 | C[C@@H]1CN([C@@H](C)CO)C(=O)c2cc(NC(=O)Nc3ccc(C(F)(F)F)cc3)ccc2O[C@@H](C)CCCCO[C@@H]1CN(C)C(=O)C1CCCCC1 | inactive
49 | COc1ccc(NC(=O)Nc2ccc3c(c2)C(=O)N([C@H](C)CO)C[C@@H](C)[C@H](CN(C)CC2CCCCC2)OCCCC[C@@H](C)O3)cc1 | active
50 | Cc1noc(C)c1S(=O)(=O)Nc1ccc2c(c1)C(=O)N([C@H](C)CO)C[C@@H](C)[C@@H](CN(C)Cc1ccncc1)O2 | inactive
51 | COc1ccc(NC(=O)Nc2ccc3c(c2)C(=O)N([C@H](C)CO)C[C@@H](C)[C@H](CN(C)C(=O)Nc2ccc4c(c2)OCO4)OCCCC[C@@H](C)O3)cc1 | inactive
52 | CC(C)(C)NCC(O)c1cc(O)cc(O)c1.O=S(=O)(O)O (configuration not stated) | inactive
53 | C[C@@H]1CCCCO[C@@H](CN(C)Cc2ccc(C(F)(F)F)cc2)[C@@H](C)CN([C@H](C)CO)C(=O)c2cc(NS(=O)(=O)c3ccccc3)ccc2O1 | active
54 | C[C@@H]1CCCCO[C@H](CN(C)Cc2ccc(Cl)c(Cl)c2)[C@H](C)CN([C@@H](C)CO)C(=O)c2cc(NS(=O)(=O)c3ccc(Cl)cc3)ccc2O1 | active
55 | C[C@@H]1CN([C@H](C)CO)C(=O)CCCn2nncc2CO[C@H]1CN(C)S(=O)(=O)c1cccc(C#N)c1 | inactive
56 | NCc1cn(-c2ccccc2)nc1C12CC3CC(CC(C3)C1)C2 | active
57 | CCCN(C)C[C@H]1Oc2cc(C#Cc3cccc(OC)c3)ccc2S(=O)(=O)N([C@@H](C)CO)C[C@H]1C | inactive
58 | Cc1noc(C)c1S(=O)(=O)N(C)C[C@H]1OCCCC[C@@H](C)Oc2ccc(NC(=O)Nc3ccc(F)cc3)cc2C(=O)N([C@@H](C)CO)C[C@H]1C | inactive
59 | O=C(O)[C@@H]1CCCCN1 | inactive
60 | Cc1noc(C)c1NC(=O)Nc1ccc2c(c1)CC(=O)N([C@H](C)CO)C[C@@H](C)[C@@H](CN(C)Cc1ccc(-c3ccccc3)cc1)O2 | inactive
61 | C[C@@H]1CN([C@H](C)CO)C(=O)c2cc(NC(=O)Nc3ccc4c(c3)OCO4)ccc2O[C@@H]1CN(C)Cc1ccc(-c2ccccc2)cc1 | active
62 | Cc1ccc(S(=O)(=O)Nc2cccc3c2O[C@H](CN(C)S(=O)(=O)c2c(C)noc2C)[C@@H](C)CN([C@H](C)CO)C3=O)cc1 | inactive
